Measurements published in the supplement of paper PMC11417369.
± gives the standard deviation of the averaged measurements. In all, about 25,000 sequences were measured (“ln(normalized median fluorescence intensity)”: median about 8.9, highest 2% from about 10 on). The sample as a whole holds a higher share of the highest values than the screen did.

system: PfAP2-LT AP2 domain (GST-tagged); experiment: gcPBM binding intensity (ln(normalized median fluorescence intensity)); higher = stronger DNA binding
In short: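 Using an Agilent 4 × 180k array, primer-extended double-stranded 36-bp intergenic genomic probes and negative controls were exposed for 1 h to GST-fused P. falciparum DNA-binding domains expressed in E. coli. Binding was carried out in 1× PBS with 1% milk, 0.2 mg/ml BSA, 0.5% salmon testes DNA and 0.03% Triton X-100, and protein was detected with Alexa488 anti-GST antibody and a 488 nm scan. Binding intensity is the highest Masliner-normalised natural-log median intensity across replicate spots of either probe orientation.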

Row | Sequence | gcPBM binding intensity (ln)
1 | TAAACAGACATATAAACACACATACATACATACATA [CACACA_site7215] | 9.41 ± 0.32
2 | TTAAAAAAAAGACACACACACATACACATATTTATA [CACACA_site7535] | 9.94 ± 0.35
3 | AAAATGAACAAACACACACACATATATATATATATA [CACACA_site2403] | 10.27 ± 0.057
4 | GGAAAAACCATTCGCACACACACATAATATATAATA [CACACA_site1424] | 9.71 ± 0.31
5 | AAAAAATATTGAAGTACACACATTATGAACTTTTTT [CACACA_site1733] | 8.78 ± 0.42
6 | TATTTATAAACATACGCACACATTAAAATATATATA [CACACA_site6051] | 9.02 ± 0.4
7 | TTTTTAATCATAATATGTACATATAAAAATGGTTTG [XGTACX_site3996] | 8.54 ± 0.41
8 | TATAAATATACACCCACACACATATATAAATAAATA [CACACA_site7717] | 9.65 ± 0.16
9 | ATGAATAAAAAAGGTGGTACATATATATATATATAT [XGTACX_site7893] | 9.82 ± 0.11
10 | TAAATAAATAAAAAAACACACATATATATATATATA [CACACA_site4029] | 9.6 ± 0.44
11 | AAAAAAAAAAAAAACACACAAACAAATGAATAAATA [CACACA_site3300] | 8.99 ± 0.54
12 | GTAAGAAACGGACACACACACATATATATATATATA [CACACA_site4593] | 10.39 ± 0.05
13 | AGCACCCACCAACACACACACACACCCACCCACCCA [CACACA_site8011] | 10.3 ± 0.11
14 | AAAAATAAAAATTGCACACTAAAAAATTACGCACGA [CACACA_site3418] | 8.94 ± 0.35
15 | CATAAATACATACATACACACATATATATATATATA [CACACA_site2106] | 9.88 ± 0.085
16 | TTCAACGTTTTGGAATGTACAGAAAGGTATCCATCA [XGTACX_site179] | 8.62 ± 0.42
17 | AATACACACCTGTGGGTGCTTATAATAAGCCACAAA | 8.95 ± 0.45
18 | GAGAAATGGAGACACACACACATATTATATATATAT [CACACA_site1532] | 9.85 ± 0.15
19 | TAATACTTAATGAACACATGCACATATACATAGTAT [TGCATGCA_site496] | 8.82 ± 0.47
20 | ATAATACACAAGCACACACACACACGGATATTTATA [CACACA_site6714] | 10.4 ± 0.23
21 | ACGATGTTCATCACTACACACACAAAGAAATATATA [CACACA_site8859] | 9.26 ± 0.37
22 | TATATATATGGACACACACACATATAAATAAATAAA [CACACA_site4406] | 9.71 ± 0.49
23 | AACAAAATTGAAGGAACACACATACATATTTATATA [CACACA_site6227] | 9.07 ± 0.41
24 | CAATCAAAGAAACACACACACACCTAAACATAAAAG [CACACA_site2756] | 10.2 ± 0.33
25 | TATATATATATACCAACACACATACATATATATATA [CACACA_site8530] | 9.38 ± 0.14
